High-throughput results deposited in PubChem by several laboratories.
The list is not random: actives were taken first. Their share in the collection is about 5.9%.
ALR H2O2 inh: inhibitors of human ALR sulfhydryl oxidase, primary screen, biochemical, H2O2 detection, HRP-luminol luminescence, single point. purified ALR, DTT oxidation. inhibition, % (no concentration beside the values). hit rate 3.8% among 290,000. AID 485317, 2010;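 active = mean replicate inhibition above about 79%, with every replicate also reaching it, limit read from the data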
Target sequence (P55789 whole entry, looked up): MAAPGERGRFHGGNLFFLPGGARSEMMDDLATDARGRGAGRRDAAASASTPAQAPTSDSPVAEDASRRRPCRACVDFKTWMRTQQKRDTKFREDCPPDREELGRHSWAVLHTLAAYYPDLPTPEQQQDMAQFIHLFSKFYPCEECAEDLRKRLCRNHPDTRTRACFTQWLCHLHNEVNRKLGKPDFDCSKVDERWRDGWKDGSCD
PRMT1 inh: PRMT1 methyltransferase inhibitors, primary screen, biochemical, fluorescence polarization. recombinant PRMT1, activity-based probe fluorescence polarization. hit rate 1.3% among 370,000. AID 652257, 2013. inhibition, % at 2.79 µM;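 active = inhibition above about 21% made by adding two undisclosed values, limit read from the data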
Rtt109 Vps75: inhibitors of C. albicans Rtt109/Vps75 HAT, primary screen, biochemical, ThioGlo CoA-SH fluorescence, plate reader; purified Rtt109/Vps75, 4 h; hit rate 0.16% among 330,000; Histone acetyltransferase RTT109 (Candida albicans (strain SC5314 / ATCC MYA-2876)), …; inhibition, % at 34.9 µM; AID 540336, 2011;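 active = inhibition of at least 50% in every replicate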
ABHD5 PLIN5 PPI: ABHD5-PLIN5 interaction inhibitors, primary screen, cell lysate, split luciferase complementation, luminescence; Split G. princeps luciferase complementation, 4 h; inhibition, % at 4 µM; hit rate 0.78% among 360,000; Perilipin-5 (Homo sapiens) + 1-acylglycerol-3-phosphate O-acyltransferase ABHD5 (Homo …;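 active = inhibition above the mean inhibition across every tested compound plus 3 SD, cut at about 22% in these data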
LANA-H2A inh: blockers of LANA interaction with H2A/H2B – biochemical, FP readout, HTS, primary screen; inhibition, % (no concentration beside the values); hit rate 0.6% among 320,000; AID 2629, 2010; Protein LANA1 (Human herpesvirus 8 type P (isolate GK18)), Q9QR71; cell-free LANA-H2A/H2B peptide, fluorescence polarization; in the data active = inhibition mostly above about 10%, no sharp cut-off; inactive = mostly below about 6.7%
rCAG RNA binder: binders of r(CAG) RNA repeats, primary screen, biochemical, fluorescence. r(CAG) RNA repeat, TO-PRO-1 dye displacement fluorescence. inhibition, % at 3 µM. hit rate 1.3% among 370,000;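 active = inhibition above the plate cutoff, the mean of all test compounds on that plate plus 3 SD, cut at about 35% in these data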;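 also: higher means more dye released from RNA so lower well fluorescence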
Hits are given with their value.

What do the screens show for `COc1ccc(C(CNC(=O)CNC(=O)c2cccc(F)c2)N2CCOCC2)cc1` (stereo not given)?
PRMT1 inh: inactive; ABHD5 PLIN5 PPI: inactive; rCAG RNA binder: inactive

What do the screens show for `COc1ccc(NC(=O)Nc2nc(C(N)CC(C)C)cs2)cc1` (stereo not given)?
PRMT1 inh: inactive; ABHD5 PLIN5 PPI: inactive; rCAG RNA binder: inactive

What do the screens show for `CCOC(=O)c1[nH]c2ccc(F)cc2c1N=C(C)N(CC)CC`?
ALR H2O2 inh: 79.9; PRMT1 inh: inactive; Rtt109 Vps75: inactive; ABHD5 PLIN5 PPI: inactive; LANA-H2A inh: inactive; rCAG RNA binder: inactive

What do the screens show for `COc1ccc(Cc2nnc(SCC(=O)Nc3ccccc3)[nH]c2=O)cc1`?
PRMT1 inh: inactive; Rtt109 Vps75: inactive; ABHD5 PLIN5 PPI: inactive; rCAG RNA binder: inactive

Results for CCn1c(=O)c(CCC(=O)N2CCN(c3ccccn3)CC2)c(C)c2c(C)nn(-c3cccc(C)c3)c21 ?
ALR H2O2 inh: inactive; PRMT1 inh: inactive; Rtt109 Vps75: inactive; ABHD5 PLIN5 PPI: inactive; LANA-H2A inh: inactive; rCAG RNA binder: inactive

How did COC(=O)c1c(NC(=O)COC(=O)c2ccccc2O)sc2c1CCCCC2 do in these assays?
ALR H2O2 inh: inactive; PRMT1 inh: inactive; Rtt109 Vps75: inactive; ABHD5 PLIN5 PPI: inactive; LANA-H2A inh: inactive; rCAG RNA binder: inactive

Results for O=C(c1cc(-c2cccnc2)nc2ccccc12)N1CCCc2ccccc21 ?
ALR H2O2 inh: 94.7; PRMT1 inh: inactive; Rtt109 Vps75: inactive; ABHD5 PLIN5 PPI: inactive; LANA-H2A inh: inactive; rCAG RNA binder: inactive

How did Cc1ccc(NC(=O)CSc2nc(N)cc(N)n2)cc1S(=O)(=O)N1CCOCC1 do in these assays?
ALR H2O2 inh: inactive; PRMT1 inh: inactive; Rtt109 Vps75: inactive; ABHD5 PLIN5 PPI: inactive; LANA-H2A inh: 19; rCAG RNA binder: inactive

What do the screens show for `COc1ccc(C(=O)CSc2nnc(-c3ccccn3)n2-c2ccccc2)cc1`?
PRMT1 inh: inactive; rCAG RNA binder: inactive

What do the screens show for `CC1CCC2(CC1)SCC(=O)N2c1ccc(F)cc1` (stereo not given)?
ALR H2O2 inh: 98.8; PRMT1 inh: inactive; Rtt109 Vps75: inactive; ABHD5 PLIN5 PPI: inactive; LANA-H2A inh: inactive; rCAG RNA binder: inactive

Results for N#Cc1ccc(CSc2ccc(S(=O)(=O)N3CCCC3)cn2)cc1 ?
ALR H2O2 inh: 93; PRMT1 inh: inactive; Rtt109 Vps75: inactive; ABHD5 PLIN5 PPI: inactive; LANA-H2A inh: inactive; rCAG RNA binder: inactive

How did O=C(NCc1ccco1)c1c2c(nc3ccccc13)CCC2 do in these assays?
ALR H2O2 inh: inactive; PRMT1 inh: inactive; Rtt109 Vps75: inactive; ABHD5 PLIN5 PPI: inactive; LANA-H2A inh: inactive; rCAG RNA binder: inactive

What do the screens show for `COc1cc(OC)cc(C(C)c2ccc(C)cc2)c1` (stereo not given)?
PRMT1 inh: inactive

What do the screens show for `Nc1ccc2nc(SCC(=O)N3CCOCC3)sc2c1`?
ALR H2O2 inh: 99.5; PRMT1 inh: inactive; Rtt109 Vps75: inactive; ABHD5 PLIN5 PPI: inactive; LANA-H2A inh: inactive; rCAG RNA binder: inactive

What do the screens show for `CCCNC(=O)C(Cc1ccccc1)NS(=O)(=O)c1ccc2c(c1)CCC(=O)N2` (stereo not given)?
ALR H2O2 inh: 83.6; PRMT1 inh: inactive; Rtt109 Vps75: inactive; ABHD5 PLIN5 PPI: inactive; LANA-H2A inh: inactive; rCAG RNA binder: inactive

How did CCc1ccc2nc(N(CCCN(C)C)C(=O)c3ccc(S(=O)(=O)N4CCCc5ccccc54)cc3)sc2c1 do in these assays?
ALR H2O2 inh: inactive; PRMT1 inh: inactive; Rtt109 Vps75: inactive; ABHD5 PLIN5 PPI: inactive; LANA-H2A inh: inactive; rCAG RNA binder: inactive

How did CCCCn1nnnc1SCC(=O)Nc1ccc(F)cc1 do in these assays?
ALR H2O2 inh: inactive; PRMT1 inh: inactive; Rtt109 Vps75: inactive; ABHD5 PLIN5 PPI: inactive; LANA-H2A inh: inactive; rCAG RNA binder: inactive

How did CCN1CCCCC(NC(=O)c2ccc(F)c(F)c2)C1=O (stereo not given) do in these assays?
PRMT1 inh: inactive; rCAG RNA binder: inactive

What do the screens show for `CC(C)CNC(=O)C(=O)Nc1cc2c3c(c1)C(C)C(=O)N3CCC2` (stereo not given)?
ALR H2O2 inh: inactive; PRMT1 inh: inactive; Rtt109 Vps75: inactive; ABHD5 PLIN5 PPI: inactive; LANA-H2A inh: inactive; rCAG RNA binder: inactive
